This note sets out measurements from PubChem BioAssay (Tox21).

Inconclusive results are not listed. The source made the active and inactive calls. Unless noted, the call rests on the fitted dose curve; in most records, active means well fitted curve in the direction sought with a large enough effect in the repeat runs; inconclusive means weak or mixed curves; inactive means no such curve, though single readings can be large; an effect the other way counts as inactive or inconclusive.

Test [1] in a line: qHTS assay to identify small molecule agonists of the peroxisome proliferator-activated receptor delta (PPARd) signaling pathway - cell viability counter screen (AID 743211). Further: nearly all actives have a fitted effect of over 55% in size. The method in brief:
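Luminescent ATP viability assay (CellTiter-Glo, 30 min RT) in UAS-bla HEK293H cells carrying the PPAR delta reporter construct, 3000 cells/well, after a 17 h compound treatment at 37 C.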
A general note: Quantitative high-throughput screening tests each substance at several concentrations.

The target in test [2] is Peroxisome proliferator-activated receptor delta (Homo sapiens) (UniProt Q03181). In words: qHTS assay to identify small molecule agonists of the peroxisome proliferator-activated receptor delta (PPARd) signaling pathway (AID 743212; calls by dose curve). The method in brief:
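Cells expressing a UAS-driven beta-lactamase reporter (PPARd-bla HEK293H) were given test compounds after a 5 h settle and kept at 37 C. Reporter activity was then measured as FRET fluorescence using LiveBLAzer B/G substrate.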

Test [3] can be described thus: qHTS assay to identify small molecule antagonists of the peroxisome proliferator-activated receptor delta (PPARd) signaling pathway - cell viability counter screen (AID 743213). Further: nearly all actives have a fitted effect of over 50% in size. The method in brief:
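CellTiter-Glo was added to PPARd-bla HEK293H wells following 17 h compound treatment in the presence of 300 nM L165041. Luminescence was recorded after 30 min at room temperature.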

For test [4], the target named is Peroxisome proliferator-activated receptor delta (Homo sapiens) (UniProt Q03181). In words: qHTS assay to identify small molecule antagonists of the peroxisome proliferator-activated receptor delta (PPARd) signaling pathway (AID 743215; active means well fitted inhibition curve with a large enough effect in the signal ratio in the repeat runs, not every such curve was filed as active; the % refers to the signal ratio;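 further: cells stimulated with agonist L165041 at 300 nM final during compound exposure; series mostly up to about 62 µM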). The essentials:
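Screen format: qHTS, antagonist mode. HEK293H PPARd-bla cells received compound and 300 nM L165041 (final), 17 h, 37 C. Beta-lactamase detected via FRET substrate fluorescence, 2 h, room temperature.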

Test [5] addresses Bile acid receptor (Homo sapiens) (UniProt Q96RI1). The test is described as follows: qHTS assay to identify small molecule antagonists of the farnesoid-X-receptor (FXR) signaling pathway (AID 743217; active means well fitted inhibition curve with a large enough effect in the signal ratio in the repeat runs, not every such curve was filed as active; the % refers to the signal ratio). The essentials:
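Quantitative HTS, beta-lactamase reporter format: FXR-UAS-bla HEK 293T cells co-treated 16 h at 37 °C with compounds and 50 uM final chenodeoxycholic acid, then read by B/G FRET fluorescence.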

The nature of test [6]: qHTS assay to identify small molecule agonists of the farnesoid-X-receptor (FXR) signaling pathway - cell viability counter screen (AID 743218). Further: nearly all actives have a fitted effect of over 45% in size. The method in brief: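 Same-well cytotoxicity check on FXR-UAS-bla HEK 293T cells: 5 h attachment, 16 h compound at 37 C, CellTiter-Glo luminescence read at room temperature after 30 min.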
Test [7] in a line: qHTS assay to identify small molecule antagonists of the farnesoid-X-receptor (FXR) signaling pathway - cell viability counter screen (AID 743221; active means well fitted cell-killing curve with a large enough effect in the repeat runs, not every such curve was filed as active; further: nearly all actives have a fitted effect of over 50% in size). The method in brief:
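In GeneBLAzer FXR-UAS-bla HEK 293T cells stimulated with 50 uM chenodeoxycholic acid (final), compounds acted for 16 h at 37 C. Viability was assessed afterwards by CellTiter-Glo luminescence.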

Test [8] has as its target Vitamin D3 receptor (Homo sapiens) (UniProt P11473). In words: qHTS assay to identify small molecule antagonists of the vitamin D receptor (VDR) signaling pathway (AID 743223; active means well fitted inhibition curve with a large enough effect in the signal ratio in the repeat runs, not every such curve was filed as active; the % refers to the signal ratio). The essentials: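 Agonist 1alpha,25-dihydroxyvitamin D3 (3 nM in well) was added with each compound to VDR-bla cells preincubated 4 h. Cells stood 16 h at 37C, then FRET substrate 2 h at room temperature; fluorescence intensity recorded.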

A short description of test [9]: qHTS assay to identify small molecule antagonists of the vitamin D receptor (VDR) signaling pathway - cell viability counter screen (AID 743225). Further: nearly all actives have a fitted effect of over 50% in size. The essentials: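 Luminescent cell viability (CellTiter-Glo) in VDR-bla HEK 293T cells after 16 h compound exposure at 37C in the presence of 3 nM final 1-alpha,25-dihydroxy vitamin D3.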
The nature of test [10]: qHTS assay to identify small molecule agonists of the NFkB signaling pathway - cell viability counter screen (AID 1159515; calls by dose curve; further: series mostly up to about 61 µM; nearly all actives have a fitted effect of over 55% in size). The method in brief: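 Counter screen run alongside the NFkB-bla agonist assay: ME-180 reporter cells exposed to compounds for 5 hr, then lysed with CellTiter-Glo in the same wells. Luminescence, read after 30 min, reflects viable cells.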
Test [11] in a line: qHTS assay to identify small molecule agonists of the endoplasmic reticulum stress response signaling pathway (AID 1159516; active means well fitted activation curve with a large enough effect in the signal ratio in the repeat runs, not every such curve was filed as active; the % refers to the signal ratio). The essentials: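 For this screen, HeLa cells stably carrying beta-lactamase under the ER stress response element received test compounds, positive controls or DMSO for 5 hr at 37 C; B/G FRET substrate was then added and dual-wavelength emission recorded.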

Test [12] is described as follows: qHTS assay to identify small molecule agonists of the endoplasmic reticulum stress response signaling pathway - cell viability counter screen (AID 1159517; calls by dose curve; further: series mostly up to about 61 µM; nearly all actives have a fitted effect of over 50% in size). The essentials:
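Cpd-treated ESRE-bla HeLa (5 hr, 37 C) → LiveBLAzer 2 hr RT → CellTiter-Glo 30 min RT → luminescence.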

A short description of test [13]: qHTS assay to identify small molecule antagonists of the retinoid-related orphan receptor gamma (ROR-gamma) signaling pathway - cell viability counter screen (AID 1159520). Further: nearly all actives have a fitted effect of over 50% in size. Further: potency means the concentration at half of the fitted maximal effect. The essentials: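 Tet-on ROR gamma CHO cells (1,000/well) were plated 4 hr, given compounds in DMSO for 2 hr at 37 C, then induced with 1 uM final doxycycline for 16 hr. Viability was read as ATP by CellTiter-Glo luminescence after 30 min.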

Test [14] has as its target Nuclear receptor ROR-gamma (Homo sapiens) (UniProt P51449). In words: qHTS assay to identify small molecule antagonists of the retinoid-related orphan receptor gamma (ROR-gamma) signaling pathway (AID 1159521; further: nearly all actives have a fitted effect of over 50% in size; further: potency means the concentration at half of the fitted maximal effect). The method in brief:
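CHO cells expressing RORγ under a TET-on promoter, luciferase under RORE control. Dox 1 uM final, 16 h; compounds added 2 h prior. Luminescence decrease measured.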

Test [15] in a line: qHTS assay to identify small molecule agonists of the AP-1 signaling pathway - cell viability counter screen (AID 1159525; calls by dose curve; further: nearly all actives have a fitted effect of over 55% in size). The essentials: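 Each titration point was normalised to DMSO and tetra n-octyl ammonium bromide controls. The read was Cell Titer Glo luminescence after 30 min at RT, following 5 h compound exposure of ME-180 AP-1-bla cells at 37 °C.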
The target of test [16] is Bile acid receptor (Homo sapiens) (UniProt Q96RI1). In words: qHTS assay to identify small molecule agonists of the farnesoid-X-receptor (FXR) signaling pathway (AID 743220; active means well fitted activation curve with a large enough effect in the signal ratio in the repeat runs, not every such curve was filed as active; the % refers to the signal ratio). The essentials:
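FXR-UAS-bla HEK 293T cells carrying a UAS-driven beta-lactamase reporter were plated for 5 h at 37C/5% CO2, then exposed to DMSO-dissolved Tox21 10K compounds for 16 h at 37C. A LiveBLAzer B/G FRET substrate was loaded for 2 h at room temperature before fluorescence reading.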

The target in test [17] is Vitamin D3 receptor (Homo sapiens) (UniProt P11473). The test is described as follows: qHTS assay to identify small molecule agonists of the vitamin D receptor (VDR) signaling pathway (AID 743222; calls by dose curve). The method in brief:
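Using LiveBLAzer B/G FRET detection, agonism was scored in VDR-bla cells exposed overnight (16 h, 37C) to DMSO-dissolved compounds; substrate incubation was 2 h at room temperature.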

Test [18] can be described thus: qHTS assay to identify small molecule agonists of the vitamin D receptor (VDR) signaling pathway - cell viability counter screen (AID 743224). The essentials:
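Counter screen for cytotoxicity: VDR-bla cells at 2,000 cells/well, 16 h compound exposure, then CellTiter-Glo luminescence after the beta-lactamase measurement.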

Test [19] is described as follows: qHTS assay to identify small molecule agonists of the AP-1 signaling pathway (AID 1159526; calls by dose curve).
In test [20] the target is Retinoic acid receptor RXR-alpha (Homo sapiens) (UniProt P19793). The test is described as follows: qHTS assay to identify small molecule agonists of the RXR signaling pathway (AID 1159527; calls by dose curve; further: nearly all actives have a fitted effect of over 35% in size). The method in brief: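 Beta-lactamase reporter assay, agonist format. Engineered HEK 293T line, charcoal-stripped FBS at 2%, overnight (16 hr) exposure, fluorescence at 460 and 530 nm after 405 nm excitation.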
Sequence of Retinoic acid receptor RXR-alpha (Homo sapiens) (P19793 whole entry, looked up): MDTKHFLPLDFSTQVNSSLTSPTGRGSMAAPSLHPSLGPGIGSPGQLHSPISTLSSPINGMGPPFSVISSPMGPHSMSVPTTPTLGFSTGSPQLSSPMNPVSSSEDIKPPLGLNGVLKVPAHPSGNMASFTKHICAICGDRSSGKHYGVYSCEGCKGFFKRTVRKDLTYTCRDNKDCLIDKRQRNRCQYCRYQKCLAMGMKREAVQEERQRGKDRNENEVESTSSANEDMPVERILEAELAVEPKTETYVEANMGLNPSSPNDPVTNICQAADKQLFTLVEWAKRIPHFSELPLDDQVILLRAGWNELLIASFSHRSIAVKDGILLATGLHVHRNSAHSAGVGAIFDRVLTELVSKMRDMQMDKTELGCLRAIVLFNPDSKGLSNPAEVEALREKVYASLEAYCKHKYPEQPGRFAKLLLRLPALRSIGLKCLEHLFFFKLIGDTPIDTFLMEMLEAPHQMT

Sequence of Bile acid receptor (Homo sapiens) (Q96RI1 whole entry, looked up): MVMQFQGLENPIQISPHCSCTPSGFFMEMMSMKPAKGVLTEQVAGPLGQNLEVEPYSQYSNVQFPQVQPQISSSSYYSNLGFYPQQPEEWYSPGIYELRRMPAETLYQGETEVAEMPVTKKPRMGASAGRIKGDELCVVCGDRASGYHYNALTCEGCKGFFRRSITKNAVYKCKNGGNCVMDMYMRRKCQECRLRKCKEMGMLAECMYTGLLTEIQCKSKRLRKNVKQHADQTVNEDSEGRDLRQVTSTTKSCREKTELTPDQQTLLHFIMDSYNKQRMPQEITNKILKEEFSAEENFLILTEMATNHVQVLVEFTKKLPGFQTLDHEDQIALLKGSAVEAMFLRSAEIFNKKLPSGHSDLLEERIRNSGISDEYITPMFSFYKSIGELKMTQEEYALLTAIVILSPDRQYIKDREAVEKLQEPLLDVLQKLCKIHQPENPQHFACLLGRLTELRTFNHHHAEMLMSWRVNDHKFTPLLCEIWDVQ
Sequence of Peroxisome proliferator-activated receptor delta (Homo sapiens) (Q03181 whole entry, looked up): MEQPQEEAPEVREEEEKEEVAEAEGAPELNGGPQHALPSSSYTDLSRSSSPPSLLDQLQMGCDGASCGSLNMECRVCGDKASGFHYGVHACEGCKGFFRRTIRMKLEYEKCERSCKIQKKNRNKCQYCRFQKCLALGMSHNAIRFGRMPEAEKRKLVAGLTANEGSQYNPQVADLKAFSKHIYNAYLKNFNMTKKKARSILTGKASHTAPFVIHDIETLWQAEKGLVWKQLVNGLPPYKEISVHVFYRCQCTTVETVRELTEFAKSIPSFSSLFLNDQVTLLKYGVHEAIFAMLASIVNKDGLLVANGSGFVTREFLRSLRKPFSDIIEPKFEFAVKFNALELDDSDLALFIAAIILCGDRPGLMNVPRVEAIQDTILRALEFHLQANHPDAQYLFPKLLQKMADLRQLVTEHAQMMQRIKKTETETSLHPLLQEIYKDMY
Sequence of Vitamin D3 receptor (Homo sapiens) (P11473 whole entry, looked up): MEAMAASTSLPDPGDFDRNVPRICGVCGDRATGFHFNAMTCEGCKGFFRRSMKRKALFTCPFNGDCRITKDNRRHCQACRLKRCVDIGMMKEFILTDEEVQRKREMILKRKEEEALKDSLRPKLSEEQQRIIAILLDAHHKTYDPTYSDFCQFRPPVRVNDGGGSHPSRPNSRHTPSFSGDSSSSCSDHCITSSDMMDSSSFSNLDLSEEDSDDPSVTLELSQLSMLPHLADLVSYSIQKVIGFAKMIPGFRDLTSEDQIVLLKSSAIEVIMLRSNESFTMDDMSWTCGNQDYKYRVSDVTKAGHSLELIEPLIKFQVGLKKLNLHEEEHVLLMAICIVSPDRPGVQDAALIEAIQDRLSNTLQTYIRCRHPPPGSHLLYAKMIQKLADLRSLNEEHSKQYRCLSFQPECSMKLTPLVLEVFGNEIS

In the case of `Cn1sccc1=O`, the Potency entry in test [1], in [3], in test [6], in test [7], in test [8] and in [9] was “inactive” in each case. Moreover, the Potency result in [10], in [11] and in [15] was “inactive” throughout. Besides, the compound was called inactive in test [2], in test [4], in test [5] and in test [12]. The Potency in test [13] was 61.1 µM (active); in [14], 30.6 µM (active).
`Oc1ccc(Sc2ccc(O)cc2)cc1`: the Potency result in [1], in test [3], in test [7], in test [18], in [10] and in test [11] was “inactive” throughout. Further, the Potency result in test [13], in test [14], in test [19] and in test [20] was “inactive” throughout. Moreover, the outcome in test [2], in test [4], in test [16], in test [17] and in [12] was inactive.
Consider `COC(Cc1ccccc1)OC`, for which the Potency entry in [1], in [3], in test [6], in [7], in test [8] and in test [18] was “inactive” each time. Besides, the Potency result in test [9], in test [10], in [11], in test [13], in [14] and in test [19] was “inactive” in each case. Moreover, the call in [17] and in test [12] was inactive.
With `Cc1cc(CC(=O)O)c(C)n1-c1ccc(Cl)cc1`, the Potency result in test [1], in [3], in test [6], in test [7], in test [8] and in test [18] was “inactive” throughout. Further, the Potency result in [9], in test [10], in test [11], in [13], in [14] and in test [15] was “inactive” in each case. Also, the outcome in test [5], in [16], in test [17] and in test [12] was inactive.
Take `CCN1CCC[C@H]1CNC(=O)c1c(OC)ccc(Br)c1OC`: the Potency result in test [1], in test [3], in test [6], in [18], in test [9] and in [10] was “inactive” in each case. Also, the Potency result in test [11], in test [13], in test [14] and in [19] was “inactive” throughout. Besides, the compound was classed as inactive in [2], in [5], in [16], in test [17] and in test [12].
Turning to `CC(=O)Nc1ccc(/C=N/NC(N)=S)cc1`, the Potency result in test [1], in test [3], in [6], in [7], in test [8] and in test [18] was “inactive” in each case. Also, the Potency entry in [9], in test [10], in test [11], in test [13], in test [14] and in test [19] was “inactive” throughout. Also, the outcome in [2], in test [17] and in test [12] was inactive.
Regarding `Cl/C(=C\n1cncn1)c1ccc(Cl)cc1Cl`, the Potency result in test [1], in [3], in [6], in [7], in test [18] and in [10] was “inactive” throughout. The Potency result in [11], in [13], in test [14] and in test [15] was “inactive” each time. Moreover, the result in test [2] and in test [12] was inactive.
Consider `CC(=O)CC(=O)c1ccccc1`, for which the Potency result in test [1], in [3], in [7], in test [8], in [18] and in test [9] was “inactive” throughout. Moreover, the Potency result in test [10], in test [11], in test [13] and in [15] was “inactive” in each case. For the same compound, the compound was classed as inactive in test [2], in test [4], in test [17] and in test [12]. Further, the Potency in [14] was 6.9 µM (active).
For the compound `CC(O)C1CCCCC1` (configuration not stated), the Potency entry in test [1], in test [3], in [6], in test [7], in [18] and in [9] was “inactive” in each case. Moreover, the Potency entry in [10], in test [11], in test [13], in [14] and in test [19] was “inactive” each time. Further, the compound was called inactive in test [2], in [4], in test [17] and in test [12].
